# Pf growth 48h – inhibits P. falciparum growth in the first generation, 48 h; AID 504832; P. falciparum luciferase growth in erythrocytes, 48 h; Potency, µM (highest dose often 28.7 µM), for inactives: at the highest dose activity change, negative = inhibition, most hits filed as inhibitors; 310,000 tested, 5.9% active; also: potency is read from the fitted curve at half-maximal effect; % is scaled to controls: 0 for no effect and ±100 for the full control effect
#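 Parasite viability was followed by luminescence of a genomically integrated firefly luciferase. Cultures held 0.1% parasitemia at 2% hematocrit (final), incubated under 5% CO2 at 37 C.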
# Pf growth 96h – P. falciparum growth inhibition at 96 hours; P. falciparum luciferase reporter growth, 96 h; Potency, µM (titrated, usually from 28.7 µM), for inactives: at the highest dose activity change, negative = inhibition, actives largely listed as inhibitors; 320,000 tested, 6.9% active; AID 504834; also: potency is read from the fitted curve at half-maximal effect; % is scaled to controls: 0 for no effect and ±100 for the full control effect
#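 Readout is luminescence from an integrated firefly luciferase in P. falciparum. Red cells, 2% hematocrit and 0.05% parasitemia final, were cultured with compound through two parasite generations (96 hours) at 37 C, 5% CO2.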
# Cycloheximide cs – counter-screen hit for Shiga toxin inhibitors, cycloheximide | max response, % | 300,000 tested, 12% active | cell reporter, cycloheximide protein synthesis inhibition counterscreen; in the data active = max response mostly above about 13%, no sharp cut-off; inactive = mostly below about 14%; also: read at 38.3 µM for the half of the compounds with a filed dose; 0% is about no effect
# HCMV inh – inhibitors of human cytomegalovirus; HFF cells, HCMV-luciferase reporter, 72 h; stronger effect = lower value; activity change, negative = inhibition, % at 57.5 µM; 410,000 tested, 4.5% active; AID 1259415; in the data active = activity change below about -60%; inconclusive = no clear call, values can overlap the other calls; inactive = above about -39%; also: % is scaled to controls: 0 for no effect and ±100 for the full control effect
#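 Cell-based, HFFs, 1000 cells/well, 16 h 37C; cpds in DMSO + HCMV-luc, MOI 1 PFU/cell; 72 h 37C; OneGlo luminescence after 5 min RT; norm. to buffer vs Salinomycin 10uM.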
# Shiga toxin inh – inhibitors of Shiga toxin in Vero cells; Vero cells, Shiga toxin protein synthesis inhibition reporter; inhibition, % at 38.7 µM; 290,000 tested, 9.2% active; in the data active = inhibition mostly above about 28%, no sharp cut-off; inactive = mostly below about 43%; also: 0% is about no effect
# * marks the source's active call; other numbers are inactive results; ? = inconclusive; / = no result given; [ ] = another dose, or the depositor's remark. Compounds with a hit are over-represented: about 20% of the library has one in this group of screens. Unless noted, calls follow the shape of the dose curve; as a rule, active = well fitted inhibition curve with a large enough effect; inconclusive = small, poorly fitted or top-dose-only effect, or another doubt; inactive = no such curve, though single readings can be large or run the other way.
SMILES,Pf growth 48h,Pf growth 96h,Cycloheximide cs,HCMV inh,Shiga toxin inh
O=C(O)CCNc1ccc(Cl)cc1,-3.7%,?,-1.6,5.3,-6.1
O=C(/C=C/c1ccccc1)Nc1nc2n(n1)C(c1ccc(Cl)cc1)C=C(c1ccccc1)N2 (configuration not stated),/,/,/,-3.0,/
CC(C)NC(=O)c1ccc2c3n(nc2c1)-c1ccccc1CO3,146.3%,106.1%,22.0*,?,30.3
O=C(Nc1cc(Cl)cc(Cl)c1)c1ccc(F)c(S(=O)(=O)NC2CCCCC2)c1,/,/,/,-20.7,/
Cc1ccc(C(C)C)c(OCCNCc2ccccc2)c1,8.3%,336.2%,-2.1,-8.6,-1.8
Cc1cccc(C)c1OCC(=O)NNC(=O)CCNC(=O)c1ccco1,?,4.4%,/,-2.8,/
CCCSc1ccc([C@@H]2[C@H]3C(=O)N(C)C(=O)[C@H]3[C@]3(C(=O)OC)CCCN23)cc1OC,/,/,/,10.1,/
COc1ccccc1CCNC(=O)CC1C(=O)NCCN1CCCc1ccccc1 (configuration not stated),?,9.1%,-2.7,12.0,-5.7
COC(=O)C1CCCCN1C(=O)c1ccc2oc(C(C)C)nc2c1 (configuration not stated),-14.9%,?,27.1*,/,57.2*
Cc1nnc(NC(=O)CSc2ncc(-c3ccccc3)[nH]2)s1,-2.2%,42.2%,12.8,13.4,31.4*
S=c1[nH]nc(-c2cccs2)n1C1CCCCC1,?,-24.9%,-1.6,-29.7,-10.2
O=C(OCc1nnc(-c2ccccc2)o1)C1=COCCO1,9.5%,442.7%,21.7*,-3.3,24.6
O=C(NCCc1ccccc1)Nc1cccc(Cl)c1,-4.3%,2.94µM*,49.3*,-2.3,40.4
CCc1c(C(=O)N/N=C/c2ccc(C)o2)csc1C,?,?,17.9*,-22.1,-1.0
CCC1CCCCN1C(=O)CCc1nnc(Cc2cc(OC)ccc2OC)o1 (configuration not stated),-21.9%,-7.4%,54.1*,-1.1,92.8*
Cc1cc(=O)[nH]c(SCC(=O)Nc2ccc(Br)cc2)c1C#N,/,14.7µM*,1.3,-2.1,5.3
COc1ccc(-c2nnc(SCC(=O)N3CCCC3)o2)c(OC)c1,36.5%,10.5%,18.0,52.8,46.4*
Cc1[nH]c2ccc(C(=O)N3CCCC3)cc2c1C,14.1%,1.2%,30.4*,6.6,22.7
Cc1cccc(N2C(=O)N3[C@H](c4ccc(F)cc4)[C@@H]4C(=O)N(C5CCCCC5)C(=O)[C@@H]4[C@]3(Cc3ccc(Cl)cc3)C2=O)c1,?,?,-3.6,-19.5,-4.3
COc1ccc(NC(=S)NC2CC3CCC2C3)c(OC)c1 (configuration not stated),?,?,7.1,12.6,5.2
O=c1c2cc(N3CCOCC3)ccc2[nH]c(=S)n1Cc1ccccc1Cl,11.6%,?,3.7,22.1,2.7
CC(SC1=Nc2ccccc2C2CC=NN12)C(=O)NC1(C#N)CCCCC1 (configuration not stated),?,8.28µM*,/,-11.7,/
CC1CN(C(=O)CCC(=O)NCc2ccc(Cl)cc2)c2ccccc2O1 (configuration not stated),-16.2%,3.9%,3.3,3.3,-3.0
COc1ccc(OC)c(NC(=O)c2ccc3c(c2)OCO3)c1,-4.4%,?,23.9*,26.6,/
CCOc1cc(C(=O)OCC(=O)c2c(C)[nH]c3ccccc23)ccc1OCC(=O)N1CCOCC1,?,-29.7%,-2.0,-23.4,43.3
SMILES,Pf growth 48h,Pf growth 96h,Cycloheximide cs,HCMV inh,Shiga toxin inh
COc1ccc(C(=O)NCC(c2ccc(N(C)C)cc2)N2CCCC2)cc1 (configuration not stated),/,/,/,-26.2,/
COc1cc(C(=O)N(C)C2CCCN(Cc3ccccc3F)C2)cc(OC)c1OC (configuration not stated),-15.8%,?,-4.2,8.1,-8.3
CCOc1ccc(C(=O)NCC(c2ccc3c(c2)OCO3)N2CCOCC2)cc1 (configuration not stated),/,/,/,-9.7,/
CC1CN(C(=O)COC(=O)c2cc(=O)[nH]c3ccccc23)CC(C)O1 (configuration not stated),/,/,/,6.0,/
COc1cc2nc3occc3c(OC)c2cc1OC,29.2%,15.1%,-2.4,-71.9*,-16.7
O=C1NC(=Nc2ccccc2Cl)SC1(CO)CO,-2.6%,13.1µM*,-2.3,21.9,-8.1
CC1CN(C(=O)c2cc(Br)c(Br)s2)CC(C)O1 (configuration not stated),13.1%,?,/,-7.2,/
CC(C)NC(=O)OC1CC2CC1[C@H]1CCCCN1C2=O (some centres not stated),/,/,/,6.4,/
Cc1ccc(-n2ncc3c2CC(C)(C)CC3NC(=O)CCCN2CCCC2=O)cc1 (configuration not stated),-19.0%,?,0.6,25.7,-7.3
O=C(NNC(=S)Nc1cccc(Cl)c1)c1ccccc1,11.5%,?,26.6*,84.0,41.6*
CC(C)c1ccc(OCC(=O)N(Cc2ccco2)C2CCS(=O)(=O)C2)cc1 (configuration not stated),5.7%,?,-0.6,-6.6,3.9
C#CC[N+]1(CC#Cc2ccc(C)cc2)CCCCC1,1.65µM*,?,-0.9,14.5,-4.4
c1ccc(CSc2nnc(NC3CCCCC3)s2)cc1,/,/,/,107.6,/
Cc1cccc(/C=N/NC(=O)C[n+]2ccccc2)c1,-5.4%,?,/,-31.8,/
CCOC(=O)c1c(S(=O)(=O)N2CCCC(C)C2)c(C)n(C)c1C (configuration not stated),?,?,8.5,?,-13.5
CCOc1cc(C(=O)NN2CCOCC2)cc(OCC)c1OCC,0.9%,?,-2.0,24.3,/
COCCCNC(=O)c1ccc(Cn2c(SCc3cccc(C)c3)nc3cccnc32)cc1,/,/,/,48.8,/
CCOC(=O)CNC(=O)Nc1cc(C(=O)NCc2ccccc2OC)ccc1N1CCCC1,/,/,/,15.0,/
Cc1oc(-c2ccc3c(c2)OCCO3)cc1C(=O)O,?,?,-8.6,-63.2*,-33.1
CC(C)c1ccc(/C=C/C(=O)NC(=S)Nc2ccc(CN3CCOCC3)cc2)cc1,?,5.22µM*,14.8*,?,11.8
O=C(CSc1nnc(-c2c[nH]c3ccccc23)o1)N1c2ccccc2CCc2ccccc21,?,65.0%,9.4,-88.9*,10.5
N#C/C(=C\c1c(F)cccc1Cl)C(=O)NC1CC1,-15.6%,13.1µM*,10.3,-3.7,-11.8
COc1ccccc1NC(=O)c1sc2ncn(Cc3cccc4ccccc34)c(=O)c2c1C,12.1%,9.28µM*,-0.1,?,-11.0
O=[N+]([O-])c1ccc(OC/C=C2\Oc3ccc([N+](=O)[O-])cc3C2N2CCOCC2)cc1 (configuration not stated),?,8.3%,1.4,0.3,-3.5

# Source: PubChem BioAssay (National Center for Advancing Translational Sciences (NCATS))
